Experimental findings from PubChem BioAssay (NCATS) are described below.

The subject of one assay is PA-1. Briefly: Primary qHTS to identify gynecologic anti-cancer compounds using libraries of approved drugs and bioactive compounds (AID 1345084). Also: nearly all actives have a fitted effect of over 55% in size. Also: potency is read from the fitted curve at half-maximal effect. As to activity change, negative = cytotoxicity: % is scaled to controls: 0 for no effect and ±100 for the full control effect. The following applies: Gynecologic cancer cell panel viability, ATPlite luminescence, 48 h; series mostly up to 57.5 µM. An outline of the steps: (§1)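 Measured: luminescence after ATPlite addition (15 min, RT). Exposure: 48 h, 37 C, 5% CO2.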

The next assay has as its system SKOV3. The description is as above. The following applies: Gynecologic cancer cell panel viability, ATPlite luminescence, 48 h; series mostly up to 57.5 µM. An outline of the steps: as §1
The subject of another assay is Tov-21-G. Described as above. The following applies: Gynecologic cancer cell panel viability, ATPlite luminescence, 48 h; series mostly up to 57.5 µM. An outline of the steps: as §1
In a further assay the test system is Tov112D. The assay is described as above. The following applies: Gynecologic cancer cell panel viability, ATPlite luminescence, 48 h; series mostly up to 57.5 µM. An outline of the steps: as §1
Assay [1] is described as follows: Drug repurposing screens with cells derived from glioblastoma tumor samples (AID 1345199). Also: nearly all actives have a fitted effect of over 40% in size. Also: potency is read from the fitted curve at half-maximal effect. As to activity, negative = cell killing: % is scaled to controls: 0 for no effect and ±100 for the full control effect. The following applies: GBM patient neurospheres viability, ATP luminescence, 48 h. An outline of the steps:
(§2)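 Primary testing used CD133+ neurospheres from four GBM patients, seven concentrations, 48 h exposure and ATP-based viability; confirmation added three slower-growing patient lines.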

The next assay concerns astro. Described as above. The following applies: viability, ATP luminescence, 48 h; series mostly up to 45.9 µM. An outline of the steps: as §2
Assay [2] in a line: qHTS assay for small molecule activators of the human pregnane X receptor (PXR) signaling pathway (AID 720659; call rule not given here; also: 0% is about no effect).
Assay [3] has as its target Nuclear receptor subfamily 1 group I member 2 (Rattus norvegicus) (UniProt Q9R1A7). Briefly: qHTS assay for small molecule activators of the rat pregnane X receptor (rPXR) signaling pathway (AID 651751; call rule not given here; also: 0% is about no effect). The following applies: rPXR reporter cells, luciferase (One-Glo), 24 h.
Setting [4] is: at 45.9 µM (top of the series), tumour line B.
Where [5] appears, read: at 45.9 µM (top of the series), tumour line D.
The mark [6] stands for this setting: at 46.1 µM (top of the series), tumour line C.

Several values for one entry are separate records, joined by “and”; a condition that tells them apart may be missing. Equal values may be shown once. Unmarked numbers belong to inactive results. Records with an inconclusive call do not appear. Some compounds were tested as several samples or in several runs, with calls that do not always agree. Activity calls are given as the source filed them. Unless noted, calls follow the shape of the dose curve; as a rule, active = well fitted curve in the direction sought with a large enough effect; inconclusive = small, poorly fitted or top-dose-only effect, or another doubt; inactive = no such curve, though single readings can be large; an effect the other way counts as inactive or inconclusive.

Nuclear receptor subfamily 1 group I member 2 (Rattus norvegicus), sequence (Q9R1A7 whole entry, looked up): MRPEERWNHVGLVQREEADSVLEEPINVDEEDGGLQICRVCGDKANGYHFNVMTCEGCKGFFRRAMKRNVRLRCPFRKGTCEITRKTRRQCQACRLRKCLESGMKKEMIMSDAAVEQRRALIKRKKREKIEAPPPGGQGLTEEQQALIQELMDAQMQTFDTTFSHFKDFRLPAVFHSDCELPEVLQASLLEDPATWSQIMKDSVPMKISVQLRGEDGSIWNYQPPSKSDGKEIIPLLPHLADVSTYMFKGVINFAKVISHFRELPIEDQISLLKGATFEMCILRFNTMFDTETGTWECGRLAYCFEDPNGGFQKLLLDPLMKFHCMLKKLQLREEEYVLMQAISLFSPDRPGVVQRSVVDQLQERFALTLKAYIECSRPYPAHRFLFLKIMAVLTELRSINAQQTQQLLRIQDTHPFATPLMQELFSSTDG

As for `CC1=CC2/C=C(\C)CCC(O)C3OC(C)(C)OC3CC(=O)OC23C(=O)NC(CC(C)C)C3C1C` (stereo not drawn), the Potency result with PA-1, in the assay with SKOV3, in the assay on Tov-21-G and in the assay with Tov112D was “inactive” each time.

`COC1CC(OC2CCC3(C)C(=CCC4C3CCC3(C)C(C(C)OC5OC(COC6OC(CO)C(O)C(O)C6O)C(O)C(O)C5O)CCC43O)C2)OC(C)C1OC1OC(C)C(O)C(OC)C1O` (stereo not drawn): the activity change, negative = cytotoxicity with PA-1 was 2.38% [at 11.6 µM]; in the assay on SKOV3, 25.2% [at 11.6 µM]; with Tov-21-G, 6.16% [at 11.6 µM]; in the assay on Tov112D, -0.166% [at 11.6 µM].

For `C=C[C@H]1CN2CC[C@H]1C[C@@H]2[C@@H](O)c1ccnc2ccccc12`, the Potency entry in the assay with PA-1, in the assay with SKOV3, with Tov-21-G, in the assay with Tov112D and in the assay on astro was “inactive” in each case. For the same molecule, the results for the activity, negative = cell killing in assay [1] (setting [4]), in assay [1] (setting [5]) and in assay [1] (setting [6]) were -7.16%, -9.4% and 15.7%, respectively. In addition, the Potency in assay [1] (tumour line A) is 17.8 µM (active).

With `COC(=O)C1(C)CCC(O)C2(C)c3cc(O)c(C(C)C)cc3C(O)C(OC(C)=O)C12` (stereo not drawn), the Potency entry with Tov-21-G and with Tov112D was “inactive” each time.

For `CC[C@H]1CN2CC[C@H]1C[C@@H]2[C@@H](O)c1ccnc2ccc(OC)cc12`, the Potency result with SKOV3, in the assay on Tov-21-G and in the assay on Tov112D was “inactive” throughout.

`CC(=O)O[C@H]1C[C@@H](OC(C)=O)C(C)(C)C2C[C@@H](O)[C@]3(C)C(CC[C@@]4(C)[C@H](C5=CC(=O)OC5O)C[C@H]5O[C@]543)[C@]21C` (stereo partly drawn): the Potency entry in the assay with PA-1, with SKOV3, in the assay on Tov-21-G and with Tov112D was “inactive” throughout.

With `CC1=C2C[C@H]3[C@@H](CC=C4C[C@@H](O)CC[C@@]43C)[C@@H]2CC[C@]12O[C@@H]1C[C@H](C)CN[C@H]1[C@H]2C`, the Potency result in the assay with PA-1, in the assay on SKOV3, in the assay on Tov-21-G and in the assay on Tov112D was “inactive” each time.

For the molecule `CC(C)[C@@]1(NC(=O)[C@@H]2C[C@@H]3c4cccc5[nH]cc(c45)C[C@H]3N(C)C2)O[C@@]2(O)[C@@H]3CCCN3C(=O)[C@H](Cc3ccccc3)N2C1=O`, the activity, negative = cell killing in assay [1] (setting [6]) is 9.68%. The Potency in assay [1] (tumour line A) was 3.16 µM (active).

As for `Cc1cccc(NC(=O)N[C@@H]2N=C(c3ccccc3)c3ccccc3N(C)C2=O)c1`, the Potency entry in the assay with PA-1, in the assay on Tov-21-G and in the assay with Tov112D was “inactive” in each case.

On to `CO[C@H]1[C@H](O)[C@H](O[C@H]2CC[C@]3(C)C4CC[C@]5(C)[C@H](C6=CC(=O)OC6)CC[C@]5(O)C4CC[C@@H]3C2)O[C@@H](C)[C@@H]1O` (stereo partly drawn), for which the Potency in the assay with PA-1 was 0.0891 µM (active); in the assay with Tov-21-G, 0.0316 µM (active).

Take `CC(=O)[C@H]1CC[C@H]2[C@@H]3CC[C@@H]4C[C@H](O)CC[C@]4(C)[C@H]3CC[C@]12C`: the activity, negative = cell killing in assay [1] (setting [4]) was -17.7%. Also, the Potency in assay [1] (tumour line D) is 17.8 µM (active).

`CC(N)Cc1c[nH]c2ccccc12` (stereo not drawn): the Potency result in the assay with PA-1, in the assay with Tov-21-G and in the assay on Tov112D was “inactive” each time.

For `COC1=CC(=O)O[C@@H](/C=C/c2ccccc2)C1`, the Potency entry in the assay with PA-1, with SKOV3, with Tov-21-G and in the assay on Tov112D was “inactive” in each case. Moreover, the result in assay [2] was inactive.

On to `CC(=O)OC1CC(O)C(C)(C)C2CC(OC(C)=O)C3(C)C(CCC4(C)C(c5ccoc5)C(=O)C5OC543)C12C` (stereo not drawn), for which the Potency result in the assay on PA-1, in the assay on SKOV3, in the assay with Tov-21-G and in the assay on Tov112D was “inactive” throughout.

With `C[CH2][Hg][S]c1ccccc1C(=O)O`, the figures for the Potency in the assay on Tov-21-G and in the assay on astro were 35.5 µM (active) and 1.58 µM (active), respectively.

Take `Cc1cc(C(=O)CN2CCCC2)c(C)n1-c1ccc(F)cc1`: the Potency entry in the assay with PA-1, with Tov-21-G and with Tov112D was “inactive” in each case.

As for `Cc1c(Cl)cccc1S(=O)(=O)Nc1nc(CC(=O)N2CCN(C)CC2)cs1`, the Potency result in the assay with PA-1, with Tov-21-G and in the assay on Tov112D was “inactive” throughout.

In the case of `COC1CC(O[C@H]2CC[C@@]3(C)C(=CCC4C3C(O)[C@@H](O)[C@]3(C)[C@@H](C(C)=O)CC[C@]43O)C2)OC(C)C1OC1CC(OC)C(OC2OC(C)C(O)C(O)C2O)C(C)O1` (stereo partly drawn), the activity change, negative = cytotoxicity with PA-1 is -3.19% [at 11.6 µM]; in the assay on SKOV3, -4.29% [at 11.6 µM]; in the assay on Tov-21-G, -7.27% [at 11.6 µM]; in the assay with Tov112D it was 3.02% [at 11.6 µM].

`O=C1C[C@@H]2OCC=C3CN4CC[C@]56c7ccccc7N1[C@H]5[C@H]2[C@H]3C[C@H]46`: the Potency result in the assay with PA-1, in the assay on SKOV3, in the assay with Tov-21-G, in the assay on Tov112D and in the assay on astro was “inactive” throughout. Moreover, the activity, negative = cell killing was -6.57% in assay [1] (setting [4]), -6.6% in assay [1] (setting [5]) and 6.33% in assay [1] (setting [6]). In addition, the Potency in assay [1] (tumour line A) was 12.6 µM (active). For the same molecule, the max response in assay [3] is 0.534%.

`CC(C)[C@@H](CN1CC[C@@](C)(c2cccc(O)c2)[C@@H](C)C1)NC(=O)[C@H]1Cc2ccc(O)cc2CN1`: the Potency entry with PA-1, in the assay on Tov-21-G and in the assay on Tov112D was “inactive” each time.

Take `CCC1NC(=O)C2C(Cl)C(Cl)CN2C(=O)C(C(C)O)NC(=O)CC(c2ccccc2)NC(=O)C(CO)NC1=O` (stereo not drawn): the Potency entry with PA-1, in the assay on Tov-21-G and in the assay with Tov112D was “inactive” in each case.

In the case of `CCOc1ccc2c3c1O[C@H]1[C@@H](O)C=C[C@H]4[C@@H](C2)N(C)CC[C@@]341`, the activity, negative = cell killing in assay [1] (setting [4]) was -22.9%.

As for `C[C@]12C[C@H]3S[C@H]3C[C@@H]1CC[C@@H]1[C@@H]2CC[C@]2(C)[C@@H](O)CC[C@@H]12`, the activity, negative = cell killing in assay [1] (at 20 µM (top of the series), tumour line C) was -0.246%; in assay [1] (at 21.2 µM (top of the series), tumour line B), -21.3%; in assay [1] (at 21.2 µM (top of the series), tumour line D), -16.8%. Moreover, the Potency in assay [1] (tumour line A) is 14.1 µM (active). The Potency entry in the assay on astro was “inactive”.

As for `CC1CCC(C(C)C)C(OC(=O)c2ccccc2N)C1` (stereo not drawn), the activity, negative = cell killing in assay [1] (setting [6]) was 13.8%. Further, the Potency is 12.6 µM (active) in assay [1] (tumour line A) and 35.5 µM (active) in assay [1] (tumour line B).

For the molecule `O=C1C[C@@H]2OCC=C3CN4CC[C@]56c7ccccc7N1[C@H]5[C@H]2[C@H]3C[C@H]46` (tested in a mixture with another compound), the activity, negative = cell killing was -8.18% and -6.54% in assay [1] (setting [4]); -14.5% and -6.5% in assay [1] (setting [5]); 1.96% and -18.9% in assay [1] (setting [6]). Besides, the Potency in assay [1] (tumour line A) was 20 µM (active). Also, the Potency result with astro is “inactive”.
